Activity calls are given as the source filed them.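 Rule for the calls: active = glucocerebrosidase seen by eye moving to lysosomes in immunostained patient skin cells after 5 µM compound; inconclusive = microscope result judged unclear; inactive = no movement seen.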

Chain of Lysosomal acid glucosylceramidase (Homo sapiens) (P04062 whole entry N409S): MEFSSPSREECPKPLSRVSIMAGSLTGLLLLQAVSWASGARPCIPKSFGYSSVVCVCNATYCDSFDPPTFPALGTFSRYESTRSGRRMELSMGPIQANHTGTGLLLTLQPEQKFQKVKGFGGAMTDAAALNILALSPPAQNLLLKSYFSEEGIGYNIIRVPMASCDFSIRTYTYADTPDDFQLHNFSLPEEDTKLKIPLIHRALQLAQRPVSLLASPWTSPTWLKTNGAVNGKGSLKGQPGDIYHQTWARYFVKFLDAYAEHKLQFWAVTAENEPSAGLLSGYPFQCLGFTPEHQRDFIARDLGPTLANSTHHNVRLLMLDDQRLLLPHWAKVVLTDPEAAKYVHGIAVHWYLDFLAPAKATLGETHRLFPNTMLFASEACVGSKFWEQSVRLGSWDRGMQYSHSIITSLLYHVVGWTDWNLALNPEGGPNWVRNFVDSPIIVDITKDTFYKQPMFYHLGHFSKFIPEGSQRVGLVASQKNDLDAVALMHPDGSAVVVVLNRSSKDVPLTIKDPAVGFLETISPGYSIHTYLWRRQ

The target of the assay is Lysosomal acid glucosylceramidase (Homo sapiens) (UniProt P04062). The assay can be described thus: qHTS for Activators of Human Glucocerebrosidase as a Potential Chaperone Treatment of Gaucher Disease: Fibroblast Translocation. The following applies: Gaucher patient fibroblasts, GCase lysosomal translocation, immunofluorescence. An excerpt:
Glucocerebrosidase (GCase) catalyzes the hydrolysis of beta-glucocerebroside to glucose and ceramide in lysosomes. Mutations in the glucocerebrosidase gene result in Gaucher disease, an autosomal recessive lysosomal storage disorder. Many of the mutations encountered in patients with Gaucher disease are missense alterations that may cause misfolding, decreased stability and/or mistrafficking of this lysosomal protein. […] However, the enhancement of enzyme activity by the chaperone action of an enzyme inhibitor must be balanced against the direct inhibition of the enzyme. An enzyme activator could also function as a chaperone by binding to the enzyme and helping to correct its misfolding and mistrafficking. Activators for GCase have not yet been identified, and they may have better therapeutic potential than inhibitors. Therefore the discovery and development of chemical activators may provide a new strategy for the chaperone therapy. The probe that has been identified was tested in a chaperone translocation experiment in human fibroblasts. This assay attempts to quantitate translocated glucocerebrosidase protein in patient-derived fibroblasts following extended compound incubation. The fibroblasts tested in this experiment were homozygous either for N370S glucocerebrosidase or wildtype GCase. NIH Chemical Genomics Center [NCGC] […]
For orientation: qHTS replaces the single test concentration by a dilution series.
For the compound `CN(C(=O)CNC(=O)c1ccccc1OCC(=O)Nc1ccc(Br)cc1)c1ccccc1`, the outcome was “active; yes”.
Take `C#Cc1ccc(NC(=O)c2cnn3c(C)cc(C)nc23)cc1`: the outcome was “active; yes”.

These data come from PubChem BioAssay AID588853 (National Center for Advancing Translational Sciences (NCATS), 2011).
